Measurements reported in PubChem BioAssay (NCI).
Compounds without any hit were thinned out: in the full panel of roughly 79,000, 15% have a hit. A number with no mark means an inactive call. The source made the active and inactive calls. Rule as the data show it: active = growth inhibition above about 70%; inactive = the rest.

Columns and labels:
[1] = NCI Yeast Anticancer Drug Screen. Data for the rad50 strain (AID 155);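 also: 0% = growth of vehicle-only cultures of the same strain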; settings: S. cerevisiae rad50 strain growth inhibition, hits give high values
Outline: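 Vehicle-treated cultures provide the reference for the growth inhibition reported for compound-exposed, repair-deficient yeast.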

[2] = NCI Yeast Anticancer Drug Screen. Data for the mec2-1 strain (AID 157); settings: S. cerevisiae mec2-1 strain, hits give high values
Outline: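 Growth inhibition is read against vehicle-treated controls after compound exposure of the mec2-1 yeast strain, which is defective in DNA damage repair or cell cycle control.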

[3] = NCI Yeast Anticancer Drug Screen. Data for the sgs1 mgt1 strain (AID 161);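 also: 0% = growth of cultures given vehicle only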; settings: S. cerevisiae sgs1 mgt1 strain, hits give high values
Outline: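 Percent growth inhibition was derived by comparing compound-exposed mutant yeast with vehicle-exposed cultures. The strain carries alterations in DNA damage repair.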

[4] = NCI Yeast Anticancer Drug Screen. Data for the cln2 rad14 strain (AID 165);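 also: 0% = growth equal to vehicle treated cultures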; settings: S. cerevisiae cln2 rad14 strain, hits give high values
Outline: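 Growth inhibition, relative to vehicle-treated controls, is the read-out. The test organism is a yeast strain with defined genetic alterations, cln2 rad14.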

[5] = NCI Yeast Anticancer Drug Screen. Data for the bub3 strain (AID 167); settings: S. cerevisiae bub3 mutant strain, hits give high values
Outline: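 Mutant yeast screening strain plus compound; vehicle-treated cultures serve as the 0% inhibition reference.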

[6] = NCI Yeast Anticancer Drug Screen. Data for the mlh1 rad18 strain (AID 175); settings: S. cerevisiae mlh1 rad18 strain growth inhibition, hits give high values
Outline: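 Cells of a genetically altered yeast strain, deficient in DNA damage repair, were treated with compound. Their growth was then compared with that of vehicle-treated cultures to give inhibition.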

[7] = at 5.0 µM (retest, dose inferred, filed as 0.5)
[8] = at 50.0 µM (retest, dose inferred, filed as 5.0)

Row | Compound | growth inhibition [1, 7] | growth inhibition [1, 8] | growth inhibition ([1]; at 50.0 µM) | growth inhibition [2, 7] | growth inhibition [2, 8] | growth inhibition ([2]; at 50.0 µM) | growth inhibition [3, 7] | growth inhibition [3, 8] | growth inhibition ([3]; at 50.0 µM) | growth inhibition [4, 7] | growth inhibition [4, 8] | growth inhibition ([4]; at 50.0 µM) | growth inhibition [5, 7] | growth inhibition [5, 8] | growth inhibition ([5]; at 50.0 µM) | growth inhibition [6, 7] | growth inhibition [6, 8] | growth inhibition ([6]; at 50.0 µM)
1 | N#CC1Sc2ccccc2N1C(=O)c1ccccc1 (configuration not stated) | -2% | 3% | 96.6% (active) | -15% | -6% | 91% (active) | -2% | -19% | 93% (active) | -12% | -19% | 78% (active) | -10% | 4% | 84.2% (active) | -12% | -5% | 98% (active)
2 | O=S(=O)(c1cc(Br)ccc1O)c1cc(Br)ccc1O | 94% (active) | 99% (active) | 99.8% (active) | 99% (active) | 100% (active) | 99.8% (active) | 89% (active) | 99% (active) | 99.8% (active) | 99% (active) | 100% (active) | 99.5% (active) | 99% (active) | 100% (active) | 99.7% (active) | 98% (active) | 99% (active) | 99.5% (active)
3 | CC(=O)c1sc2c(c1O)c(=O)n(-c1ccccc1)c(=S)n2-c1ccccc1 | -4% | 75% (active) | 68.3% | 19% | 83% (active) | 67.4% | 10% | 88% (active) | 75.5% (active) | 16% | 95% (active) | 80% (active) | 25% | 94% (active) | 58.4% | -11% | 87% (active) | 29.9%
4 | O=C(c1cc2c(C(F)(F)F)onc2c2ccccc12)C(F)(F)F | -8% | 5% | 76.7% (active) | -17% | 9% | 44.9% | -8% | -2% | 50.6% | 0% | 28% | 64.8% | 12% | 42% | 38.9% | 0% | 26% | 36.4%
5 | COc1cc2c(cc1OC(C)=O)C(=O)C(Br)(Br)CCC2 | 66% | 99% (active) | 62.5% | 32% | 99% (active) | 98.5% (active) | 88% (active) | 99% (active) | 65.1% | 13% | 98% (active) | 94.2% (active) | 10% | 47% | 99% (active) | 49% | 99% (active) | 98.5% (active)
6 | CCCCc1c2c(nc3c1CCc1cc4cc5c(nc4nc1-3)-c1nc3c(c(CCCC)c1CC5)CCCC3=O)C(=O)CCC2 | 71% (active) | 97% (active) | 97.7% (active) | 86% (active) | 97% (active) | 97.2% (active) | 54% | 97% (active) | 98% (active) | 90% (active) | 96% (active) | 95.9% (active) | 97% (active) | 96% (active) | 97.2% (active) | 86% (active) | 96% (active) | 97.3% (active)
7 | O=C(NC(Cc1ccccc1)C(=O)O)c1ccncc1 (configuration not stated) | -2% | -12% | 61.6% | -1% | -7% | 28.9% | 0% | -5% | 63.2% | -1% | -11% | 57.2% | -1% | -2% | 44.1% | -1% | -6% | 46.1%
8 | O=C(Oc1c([N+](=O)[O-])cc(-c2ccc([N+](=O)[O-])cc2)cc1[N+](=O)[O-])c1ccccc1 | 32% | 56% | 74.7% (active) | 86% (active) | 89% (active) | 78.1% (active) | 80% (active) | 87% (active) | 82.5% (active) | 34% | 76% (active) | 79.3% (active) | 49% | 74% (active) | 74.3% (active) | 82% (active) | 83% (active) | 82.7% (active)
9 | O=C1OC2(c3ccc(O)cc3Oc3cc(O)ccc32)c2c1c(-c1ccccc1)c(-c1ccccc1)c(-c1ccccc1)c2-c1ccccc1 | 26% | 83% (active) | 76.7% (active) | 13% | 52% | 36.6% | 14% | 50% | 39.9% | -10% | 34% | -14.4% | -1% | 59% | 50.9% | 6% | 73% (active) | 62.8%
